Test results published in PubChem BioAssay (NCATS).
Inconclusive results are not listed. Where a call stands in place of a potency, no number is given. The source made the active and inactive calls. Calls follow the shape of the dose curve; as a rule, active = well fitted inhibition curve with a large enough effect; inconclusive = small, poorly fitted or top-dose-only effect; inactive = no such curve, though single readings can be large or run the other way.

tested on: Zika virus NS2B-NS3 protease (linked construct); test: Primary screen NINDS Rhodamine qHTS for Zika virus inhibitors (AID 1347160); conditions: purified NS2B-NS3 protease, Rhodamine110 substrate fluorescence; series mostly up to 33.1 µM; also: nearly all actives have a fitted effect of over 55% in size
Summary of the method: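 Purified linked NS2B-NS3 protease (NS2B hydrophilic domain joined to NS3 protease by flexible linker), 25 nM in 10 mM Tris-HCl pH 8.0, 0.01% Tween 20. Compounds titrated, 15 min preincubation at room temperature; 1.5 microM Rhodamine110 substrate, FITC fluorescence change over 15 min.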
Potency is read from the fitted curve at half-maximal effect.

SMILES | Potency
C[C@H]1CCN2C[C@]34C[C@@]5(C(=O)Nc6c5ccc5c6OC=CC(C)(C)O5)C(C)(C)C3C[C@]12C(=O)N4C (some centres undefined) | inactive
C=C1C(O)CC2C(C(=O)O)=COC(OC3OC(CO)C(O)C(O)C3OC(=O)/C=C\c3ccc(O)cc3)C12 (centres undefined) | inactive
COc1cc(O)c(C(=O)O)c(CCc2ccccc2)c1 | 22.4 µM (active)
C=C1CC/C=C(/C(=O)O)CCC2C1CC2(C)C (centres undefined) | inactive
O=C(/C=C/c1ccc(O)c(O)c1)OC[C@H]1O[C@@H](OC2CCCCC2O)[C@H](O)[C@@H](O)[C@@H]1O (some centres undefined) | inactive
C/C(=C\CCC(C)(C)O)CCO[C@@H]1O[C@H](CO[C@@H]2O[C@@H](C)[C@H](O)[C@@H](O)[C@H]2O)[C@@H](O)[C@H](O)[C@H]1O | inactive
CC(C)[C@@H](C(=O)O)N1Cc2c(cc(O)c3c2O[C@]2(C3)[C@H](C)CCC3C(C)(C)[C@H](O)[C@H](O)C[C@@]32C)C1=O (some centres undefined) | 7.94 µM (active)
CC1OC(OC2C(OC(=O)[C@]34CCC(C)(C)C[C@H]3C3=CCC5[C@@]6(C)CC[C@H](OC7OC(C(=O)O)C(O)C(O)C7O)C(C)(C)C6CC[C@@]5(C)[C@]3(C)CC4O)OC(CO)C2O)C(O)C(O)C1OC1OCC(O)C(O)C1O (some centres undefined) | inactive
CC12CC(c3ccoc3)OC(=O)C1CCC1(C)C2CCC(O)C1(C)O (centres undefined) | inactive
COc1ccc(-n2c(=O)[nH]c3cc(C(=O)NCc4ccc(Cl)cc4)sc3c2=O)nc1OC | inactive
C=C1CC[C@@H]2[C@](C)(CO)[C@H](O[C@@H]3O[C@H](CO)[C@@H](O)[C@H](O)[C@H]3O)CC[C@@]2(C)[C@@H]1C/C=C1/C(=O)OC[C@H]1O | inactive
C[C@@H]1O[C@@H](O[C@H]2[C@H](O)[C@@H](O)[C@H](OC(=O)[C@]34CCC(C)(C)C[C@H]3C3=CCC5[C@@]6(C)CC[C@H](O[C@@H]7O[C@H](C(=O)O)[C@@H](O)[C@H](O)[C@H]7O)C(C)(C)C6CC[C@@]5(C)[C@]3(C)CC4)O[C@@H]2CO)[C@H](O)[C@H](O)[C@H]1O (some centres undefined) | inactive
CC(C)(O)C1CC=C(C(=O)OC[C@H]2O[C@@H](OC(=O)C3=CCC(C(C)(C)O)CC3)[C@H](O)[C@@H](O)[C@@H]2O)CC1 (some centres undefined) | inactive
C=C(COC(=O)CC(C)C)C1Cc2cc(C(C)=O)ccc2O1 (centres undefined) | inactive
C=C(C(=O)O)[C@H]1C[C@]2(C)C(=O)CC[C@]23O[C@H]1C[C@@H]3C | inactive
CC1=CC(=O)CC(C)(C)C1/C=C/C(C)OC1OC(COC2OCC(O)C(O)C2O)C(O)C(O)C1O (centres undefined) | inactive
CC1=CC2=C(C)C(=O)C(C)(O)C(O)C2CO1 (centres undefined) | inactive
CC(=O)c1c(C)cccc1O[C@@H]1O[C@H](CO)[C@@H](O)[C@H](O)[C@H]1O | inactive
C=C1Cc2c(Cl)cc3[nH]c4c5c3c2[C@@]2(O)[C@@H]1C[C@@H]2C(C)(C)O[C@H]5C1CC[C@@]2(O)[C@@]35O[C@@H]3[C@H]3OC(C)(C)[C@H]3O[C@H]5CC[C@]2(C)[C@@]41C (some centres undefined) | inactive
C=C1C(O)CCC2(C)CC3(OC)OC(=O)C(C)=C3CC12 (centres undefined) | inactive

SMILES | Potency
C[C@@H]1CC[C@]2(C(=O)O)CC[C@]3(C)C(=CCC4[C@@]5(C)C[C@@H](O)[C@H](O)[C@@](C)(CO)C5CC[C@]43C)C2[C@H]1C (some centres undefined) | inactive
CC1=C2CC(O)(C(C)(C)O)C(O[C@@H]3O[C@H](CO)[C@@H](O)[C@H](O)[C@H]3O)CC(C)C2CC1=O (some centres undefined) | inactive
CC1CCC2C(C)(C)C(O)C(O)CC2(C)C12Cc1c(O)cc(CO)c(C=O)c1O2 (centres undefined) | inactive
O=C(O)C[C@H]1CCC(=O)[C@@H]1C/C=C\CCO | inactive
COc1cc(C(O)C2COC(c3ccc(OC4OC(CO)C(O)C(O)C4O)c(OC)c3)C2CO)ccc1O (centres undefined) | inactive
COC(=O)c1ccccc1O[C@@H]1O[C@H](CO[C@@H]2OC[C@@H](O)[C@H](O)[C@H]2O)[C@@H](O)[C@H](O)[C@H]1O | inactive
CC1=CC(=O)C(=C(C)C)CC2C(C)(O)CCC12O (centres undefined) | inactive
C/C=C/C=C/C(=O)OC1CC/C=C/C(O)C(O)C(CCC)OC1=O (centres undefined) | inactive
O=C1C[C@@]2(C(=O)N1)C(=O)N(Cc1ccc(Br)cc1F)C(=O)c1cccn12 | inactive
O=C(O)CC1(O)C(=O)Nc2ccccc21 (centres undefined) | inactive
C=CC(C)(O)CCC1C(C)(O)CCC2C(C)(C)CCCC21C (centres undefined) | inactive
COCC1OC(OC(C)(C)C2CCC3(C)C=C(C4CCC5C4(C)CC(O)C4OC(C(C)(C)O)CCC45C)CCC3O2)C(NC(C)=O)C(O)C1O (centres undefined) | inactive
CC(C)c1ccc2c(c1)C(O)CC1C(C)(C(=O)O)CCCC21C (centres undefined) | inactive
CC(C)Oc1ccc(-c2nc(-c3cccc4c3CCC4NCCC(=O)O)no2)cc1C#N (centres undefined) | inactive
OC[C@H]1O[C@@H](OCCc2ccccc2)[C@H](O)[C@@H](O)[C@@H]1O | inactive
CC(O)/C=C/C1(O)C(C)C(O)C(O[C@@H]2O[C@H](CO)[C@@H](O)[C@H](O)[C@H]2O)CC1(C)C (some centres undefined) | inactive
C[C@H]1[C@H](C)C[C@@H](C(=O)O)C2CC[C@]3(C)C(=CC[C@@H]4[C@@]5(C)CC[C@H](O)C(C)(C)[C@@H]5CC[C@]43C)[C@@H]21 (some centres undefined) | inactive
Cn1c2ccc(NC(=O)c3ccccc3)cc2c(=O)n2nc(C(=O)O)cc12 | inactive
CC1=C2C(=O)C=C(CO)C2C2OC(=O)C(CS(=O)(=O)O)C2C(OC(=O)Cc2ccc(O)cc2)C1 (centres undefined) | inactive
